Here are results for ten molecules from PubChem BioAssay (Tox21).

Test [1] in a line: qHTS assay to identify small molecule antagonists of the glucocorticoid receptor (GR) signaling pathway - cell viability counter screen (AID 720693). Also: nearly all actives have a fitted effect of over 55% in size.
Test [2] is described as follows: qHTS assay for identifying genotoxic compounds that show differential cytotoxicity against isogenic chicken DT40 cell lines with known DNA damage response pathways - Rev3 mutant cell line (AID 743014). Also: nearly all actives have a fitted effect of over 55% in size. Also: potency is read from the fitted curve at half-maximal effect.
The nature of test [3]: qHTS assay for identifying genotoxic compounds that show differential cytotoxicity against isogenic chicken DT40 cell lines with known DNA damage response pathways - Rad54/Ku70 mutant cell line (AID 743015). Also: nearly all actives have a fitted effect of over 60% in size.
Test [4] is described as follows: qHTS assay to identify small molecule antagonists of the androgen receptor (AR) signaling pathway - cell viability counter screen (AID 743033; also: nearly all actives have a fitted effect of over 45% in size).
A short description of test [5]: qHTS assay to identify small molecule antagonists of the androgen receptor (AR) signaling pathway using the MDA cell line - cell viability counter screen (AID 743041; also: nearly all actives have a fitted effect of over 45% in size). Summed up: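 MDA-kb2 AR-luc cells (MMTV-luciferase, AR/GR responsive) treated with compounds plus R1881 agonist for 16 h at 37C. CellTiter-Fluor added at 15.5 h; fluorescence read after 30 min in the same wells.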

Test [6] is described as follows: qHTS assay to identify small molecule antagonists of the thyroid receptor (TR) signaling pathway - cell viability counter screen (AID 743064). Also: nearly all actives have a fitted effect of over 50% in size. Summed up: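 GH3.TRE-Luc rat pituitary cells dosed after 4 hr plating, co-stimulated with T3 at 1 nM final, incubated 23.5 h at 37 C. Viability measured in the same wells by CellTiter-Fluor fluorescence after 30 min further at 37 C.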

Test [7] is described as follows: qHTS assay to identify small molecule antagonists of the thyroid receptor (TR) signaling pathway (AID 743065). Also: series mostly up to about 70 µM; nearly all actives have a fitted effect of over 55% in size. Summed up: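 GH3.TRE-Luc rat pituitary cells (two TREs driving luciferase) were dosed with compound, then stimulated with 1 nM T3 (final) for 23.5 h at 37 C. ONE-Glo luminescence was the read-out, with CellTiter-Fluor fluorescence as the cytotoxicity counter-screen.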

The test system of test [8] is thyroid hormone receptor (rat, GH3 cells). The experiment in a line: qHTS assay to identify small molecule agonists of the thyroid receptor (TR) signaling pathway (AID 743066; calls by dose curve).
A short description of test [9]: qHTS assay to identify small molecule antagonists of the estrogen receptor alpha (ER-alpha) signaling pathway - cell viability counter screen (AID 743074; calls by dose curve;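 also: HEK293 cells carrying ER-alpha-UAS-bla reporter stimulated with 17beta-estradiol; nearly all actives have a fitted effect of over 45% in size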).
Test [10] in a line: qHTS assay to identify small molecule antagonists of the estrogen receptor alpha (ER-alpha) signaling pathway using the BG1 cell line - cell viability counter screen (AID 743081).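 Also: compound given together with 17beta-estradiol as the ER stimulus; series mostly up to about 70 µM; nearly all actives have a fitted effect of over 45% in size.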
Test [11] concerns the target Aromatase (Homo sapiens) (UniProt P11511). The test can be described thus: qHTS assay to identify aromatase inhibitors (AID 743083). Also: series mostly up to about 70 µM; nearly all actives have a fitted effect of over 55% in size.
In test [12] the target is Estrogen receptor (Homo sapiens) (UniProt P03372). The test can be described thus: qHTS assay to identify small molecule antagonists of the estrogen receptor alpha (ER-alpha) signaling pathway (AID 743069; active = well fitted curve in the direction sought with a large enough effect in the signal ratio in the repeat runs, not every such curve was filed as active; the % refers to the signal ratio). A digest of the protocol:
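HEK293 ER-alpha-UAS-bla GripTite cells, held overnight in 2% charcoal-stripped FBS, 5,000 cells/well, preincubated 4 h, then compound plus 17beta-estradiol for 18 h at 37C. Beta-lactamase read by LiveBLAzer B/G FRET substrate, 2 h at room temperature.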

Test [13] has the same target. The test can be described thus: qHTS assay to identify small molecule agonists of the estrogen receptor alpha (ER-alpha) signaling pathway (AID 743075; calls by dose curve).
Test [14] shares this target. The experiment in a line: qHTS assay to identify small molecule agonists of the estrogen receptor alpha (ER-alpha) signaling pathway using the BG1 cell line (AID 743079). Also: nearly all actives have a fitted effect of over 20% in size. Also: potency is read from the fitted curve at half-maximal effect.
Test [15] can be described thus: qHTS assay to identify small molecule antagonists of the estrogen receptor alpha (ER-alpha) signaling pathway using the BG1 cell line (AID 743080; calls by dose curve;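 also: BG1 cells stimulated with 17beta-estradiol alongside compound; series mostly up to about 70 µM; nearly all actives have a fitted effect of over 25% in size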). Summed up:
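Luminescence from a 4×ERE-luciferase reporter in BG1-Luc-4E2 cells served as read-out. Cells, pre-cultured 5 days in stripped-serum phenol-red-free medium, were exposed to compound with 17beta-estradiol co-stimulation for 21.5 h at 37 C.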

“And” between values parts separate entries of the source, which are not always exact repeats. Equal values may be shown once. Inconclusive results are not listed. Some compounds were tested as several samples or in several runs, with calls that do not always agree. The source made the active and inactive calls. Unless noted, calls follow the shape of the dose curve; as a rule, active = well fitted curve in the direction sought with a large enough effect in the repeat runs; inconclusive = weak or mixed curves; inactive = no such curve, though single readings can be large; an effect the other way counts as inactive or inconclusive.

Sequence of Aromatase (Homo sapiens) (P11511 whole entry, looked up): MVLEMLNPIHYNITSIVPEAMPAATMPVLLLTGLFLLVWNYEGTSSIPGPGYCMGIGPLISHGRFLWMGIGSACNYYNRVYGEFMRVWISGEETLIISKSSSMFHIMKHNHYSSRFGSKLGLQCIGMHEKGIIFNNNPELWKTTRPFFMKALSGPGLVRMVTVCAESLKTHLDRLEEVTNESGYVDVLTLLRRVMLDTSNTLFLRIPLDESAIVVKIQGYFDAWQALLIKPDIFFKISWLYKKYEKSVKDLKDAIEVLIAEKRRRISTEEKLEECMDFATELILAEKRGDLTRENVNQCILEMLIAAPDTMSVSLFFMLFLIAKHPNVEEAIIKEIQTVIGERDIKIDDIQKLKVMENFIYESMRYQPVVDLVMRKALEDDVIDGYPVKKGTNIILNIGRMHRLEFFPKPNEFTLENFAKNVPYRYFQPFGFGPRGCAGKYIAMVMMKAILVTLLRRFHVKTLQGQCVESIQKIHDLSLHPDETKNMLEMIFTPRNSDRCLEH
Sequence of Estrogen receptor (Homo sapiens) (P03372 whole entry, looked up): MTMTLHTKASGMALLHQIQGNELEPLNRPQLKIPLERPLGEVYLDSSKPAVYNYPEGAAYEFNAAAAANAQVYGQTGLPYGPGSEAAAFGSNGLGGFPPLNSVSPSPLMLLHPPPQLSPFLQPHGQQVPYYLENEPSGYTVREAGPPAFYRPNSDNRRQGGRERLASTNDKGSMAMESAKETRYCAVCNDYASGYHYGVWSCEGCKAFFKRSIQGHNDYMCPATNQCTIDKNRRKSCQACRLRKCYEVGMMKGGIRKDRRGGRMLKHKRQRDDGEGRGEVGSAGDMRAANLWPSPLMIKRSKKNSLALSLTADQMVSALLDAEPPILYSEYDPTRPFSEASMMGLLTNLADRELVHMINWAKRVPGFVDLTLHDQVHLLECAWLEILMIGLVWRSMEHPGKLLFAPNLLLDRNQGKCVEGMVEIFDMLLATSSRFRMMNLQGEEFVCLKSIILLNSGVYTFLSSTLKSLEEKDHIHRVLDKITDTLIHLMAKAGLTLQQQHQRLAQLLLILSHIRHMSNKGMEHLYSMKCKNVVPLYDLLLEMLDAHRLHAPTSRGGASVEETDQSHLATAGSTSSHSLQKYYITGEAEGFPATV

In the case of `C#CC(C)(C)NC(=O)c1cc(Cl)cc(Cl)c1`, the molecule was called inactive in [1], in [4], in test [5], in [8] and in test [10]. In addition, the Potency in test [2] was 68.6 µM (active). Further, the Potency entry in test [3], in [6], in test [7], in test [9] and in [11] was “inactive” each time.
Turning to `COC(=O)c1ccccc1N`, the call in [1], in test [4], in test [5], in test [8] and in [10] was inactive. Further, the Potency result in test [2], in [3], in test [6], in test [7], in [9] and in [11] was “inactive” in each case.
Take `Clc1cccc(Cl)c1Cl`: the molecule was called inactive in test [1], in test [4], in [5], in test [8] and in [10]. Also, the Potency entry in test [2], in test [3], in test [6], in test [7], in [9] and in test [11] was “inactive” throughout.
On to `CC(C)NC(=O)N1CC(=O)N(c2cc(Cl)cc(Cl)c2)C1=O`, for which the outcome in test [1], in test [4], in [5], in [8] and in [10] was inactive. Further, in [2], the Potency is 54.5 µM (active). Moreover, the Potency result in test [7], in test [12], in test [9], in test [13], in [14] and in test [15] was “inactive” each time. Also, the Potency entry in test [11] is “inactive”.
On to `Cc1cc(Cl)ccc1O`, for which the call in test [1], in [4], in test [5], in test [8] and in [10] was inactive. In addition, the Potency result in test [2], in [3], in [6], in [7], in [9] and in [11] was “inactive” throughout.
For the molecule `O=C1CCCN1`, the outcome in test [1], in [4], in test [5], in test [8] and in [10] was inactive. The Potency entry in test [2], in test [3], in test [6], in test [7], in test [12] and in test [9] was “inactive” throughout. Besides, the Potency entry in test [13], in [15] and in [11] was “inactive” each time. Besides, the Potency entry in test [14] was “inactive and 48.6 µM (active)”.
`C=CCO`: the call in test [1], in test [4], in test [5] and in test [10] was inactive. Also, the Potency result in [2], in test [3], in test [6], in test [9] and in test [11] was “inactive” throughout.
In the case of `COC(=O)NS(=O)(=O)c1ccc(N)cc1`, the molecule was called inactive in [1], in [4], in test [5], in [8] and in test [10]. The Potency result in [2], in test [3], in test [6], in [7], in [12] and in test [9] was “inactive” in each case. For the same molecule, the Potency entry in test [13], in test [14], in test [15] and in [11] was “inactive” throughout.
Take `BrCCBr`: the molecule was classed as inactive in test [1], in test [4], in [5], in test [8] and in [10]. For the same molecule, the Potency in test [2] was 18.8 µM (active) and inactive. For the same molecule, the Potency result in test [3], in [6], in test [7], in test [12], in test [9] and in [13] was “inactive” each time. The Potency result in [14], in test [15] and in [11] was “inactive” in each case.
In the case of `Cc1ccc(N)cc1Cl`, the call in test [1], in [4], in test [5], in test [8] and in [10] was inactive. Moreover, the Potency entry in test [2], in test [3], in test [6], in [7], in test [12] and in test [9] was “inactive” each time. Further, the Potency result in test [13], in test [14], in test [15] and in test [11] was “inactive” in each case.
